Assay results reported in PubChem BioAssay AID1159580 (chemical genetic matrix, 2015).
About 2,000 (36%) of roughly 5,500 compounds were called active. Inconclusive results (about 18%) are left out. Cut-off read from the data, not from the text of the source: active = normalized growth mostly below about 0.91 (no sharp cut-off); inconclusive = no clear call, values can overlap the other calls; inactive = mostly above about 0.92. The list shows a part of the results.

Test: chemical genetic growth profiling, strain panel (AID 1159580);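 note: tested at 20 µM; growth read once vehicle control cultures reached saturation at 30 °C; 1 = growth at the plate median or of vehicle wells; lower values mean less growth of the strain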
Details: growth OD
[1] = S. cerevisiae deletion strains, locus YBR021W, strain FUR4, stronger effect = lower value
[2] = S. cerevisiae deletion strains, locus YBR229C, strain ROT2, stronger effect = lower value
[3] = S. cerevisiae deletion strains, locus YCL029C, strain bik1, stronger effect = lower value
[4] = S. cerevisiae deletion strains, locus YDL035C, strain GPR1, stronger effect = lower value
[5] = S. cerevisiae deletion strains, locus YDL074C, strain BRE1, stronger effect = lower value
[6] = S. cerevisiae deletion strains, locus YDL101C, strain DUN1, stronger effect = lower value
[7] = S. cerevisiae deletion strains, locus YDL134C, strain PPH21, stronger effect = lower value
[8] = S. cerevisiae deletion strains, locus YDL185W, strain tfp1, stronger effect = lower value
[9] = S. cerevisiae deletion strains, locus YDL192W, strain arf1, stronger effect = lower value
[10] = S. cerevisiae deletion strains, locus YDR101C, strain arx1, stronger effect = lower value
[11] = S. cerevisiae deletion strains, locus YDR162C, strain NBP2, stronger effect = lower value
[12] = S. cerevisiae deletion strains, locus YDR318W, strain mcm21, stronger effect = lower value
[13] = S. cerevisiae deletion strains, locus YDR388W, stronger effect = lower value
[14] = S. cerevisiae deletion strains, locus YDR502C, strain sam2, stronger effect = lower value
[15] = S. cerevisiae deletion strains, locus YEL061C, strain CIN8, stronger effect = lower value
[16] = S. cerevisiae deletion strains, locus YER110C, stronger effect = lower value
[17] = S. cerevisiae deletion strains, locus YER155C, strain BEM2, stronger effect = lower value
[18] = S. cerevisiae deletion strains, locus YER167W, strain BCK2, stronger effect = lower value
[19] = S. cerevisiae deletion strains, locus YGL078C, strain dbp3, stronger effect = lower value
[20] = S. cerevisiae deletion strains, locus YGL086W, strain mad1, stronger effect = lower value
[21] = S. cerevisiae deletion strains, locus YGL248W, strain PDE1, stronger effect = lower value
[22] = S. cerevisiae deletion strains, locus YGR135W, strain pre9, stronger effect = lower value
[23] = S. cerevisiae deletion strains, locus YGR252W, strain gcn5, stronger effect = lower value
[24] = S. cerevisiae deletion strains, locus YHR030C, strain SLT2, stronger effect = lower value
[25] = S. cerevisiae deletion strains, locus YHR079C, strain IRE1 (second series), stronger effect = lower value
[26] = S. cerevisiae deletion strains, locus YHR094C, strain hxt1, stronger effect = lower value
[27] = S. cerevisiae deletion strains, locus YHR129C, strain ARP1, stronger effect = lower value
[28] = S. cerevisiae deletion strains, locus YHR200W, strain rpn10, stronger effect = lower value
[29] = S. cerevisiae deletion strains, locus YIL066C, strain RNR3, stronger effect = lower value
[30] = S. cerevisiae deletion strains, locus YIL073C, strain SPO22, stronger effect = lower value
[31] = S. cerevisiae deletion strains, locus YIL125W, strain kgd1, stronger effect = lower value
[32] = S. cerevisiae deletion strains, locus YIR030C, strain dcg1, stronger effect = lower value
[33] = S. cerevisiae deletion strains, locus YJL095W, strain BCK1, stronger effect = lower value
[34] = S. cerevisiae deletion strains, locus YJL134W, strain LCB3, stronger effect = lower value
[35] = S. cerevisiae deletion strains, locus YJL168C, strain set2, stronger effect = lower value
[36] = S. cerevisiae deletion strains, locus YJL187C, strain SWE1 (second series), stronger effect = lower value
[37] = S. cerevisiae deletion strains, locus YJR043C, strain POL32, stronger effect = lower value
[38] = S. cerevisiae deletion strains, locus YKL009W, strain mrt4, stronger effect = lower value
[39] = S. cerevisiae deletion strains, locus YKL068W, stronger effect = lower value
[40] = S. cerevisiae deletion strains, locus YKL085W, strain MDH1 (second series), stronger effect = lower value
[41] = S. cerevisiae deletion strains, locus YKL085W, strain MDH1, stronger effect = lower value
[42] = S. cerevisiae deletion strains, locus YKR001C, strain vps1, stronger effect = lower value
[43] = S. cerevisiae deletion strains, locus YLR039C, strain RIC1, stronger effect = lower value
[44] = S. cerevisiae deletion strains, locus YLR058C, strain SHM2, stronger effect = lower value
[45] = S. cerevisiae deletion strains, locus YLR102C, strain apc9, stronger effect = lower value
[46] = S. cerevisiae deletion strains, locus YLR262C, strain YPT6, stronger effect = lower value
[47] = S. cerevisiae deletion strains, locus YLR268W, strain sec22, stronger effect = lower value
[48] = S. cerevisiae deletion strains, locus YLR330W, strain CHS5, stronger effect = lower value
[49] = S. cerevisiae deletion strains, locus YLR342W, strain FKS1 (second series), stronger effect = lower value
[50] = S. cerevisiae deletion strains, locus YLR371W, strain rom2, stronger effect = lower value
[51] = S. cerevisiae deletion strains, locus YLR418C, strain cdc73, stronger effect = lower value
[52] = S. cerevisiae deletion strains, locus YML016C, strain PPZ1, stronger effect = lower value
[53] = S. cerevisiae deletion strains, locus YML032C, strain rad52, stronger effect = lower value
[54] = S. cerevisiae deletion strains, locus YML124C, strain tub3, stronger effect = lower value
[55] = S. cerevisiae deletion strains, locus YMR078C, strain ctf18, stronger effect = lower value
[56] = S. cerevisiae deletion strains, locus YMR223W, strain ubp8, stronger effect = lower value
[57] = S. cerevisiae deletion strains, locus YMR307W, strain GAS1, stronger effect = lower value
[58] = S. cerevisiae deletion strains, locus YNL067W, strain RPL9B, stronger effect = lower value
[59] = S. cerevisiae deletion strains, locus YNL233W, strain BNI4, stronger effect = lower value
[60] = S. cerevisiae deletion strains, locus YNL250W, strain rad50, stronger effect = lower value
[61] = S. cerevisiae deletion strains, locus YNL271C, strain bni1, stronger effect = lower value
[62] = S. cerevisiae deletion strains, locus YNL298W, strain CLA4, stronger effect = lower value
[63] = S. cerevisiae deletion strains, locus YNL307C, strain MCK1, stronger effect = lower value
[64] = S. cerevisiae deletion strains, locus YNR052C, strain pop2, stronger effect = lower value
[65] = S. cerevisiae deletion strains, locus YOL012C, strain htz1
[66] = S. cerevisiae deletion strains, locus YOL147C, strain pex11, stronger effect = lower value
[67] = S. cerevisiae deletion strains, locus YOR061W, strain CKA2, stronger effect = lower value
[68] = S. cerevisiae deletion strains, locus YOR069W, strain VPS5, stronger effect = lower value
[69] = S. cerevisiae deletion strains, locus YOR136W, strain idh2, stronger effect = lower value
[70] = S. cerevisiae deletion strains, locus YOR144C, strain elg1, stronger effect = lower value
[71] = S. cerevisiae deletion strains, locus YOR184W, strain ser1, stronger effect = lower value
[72] = S. cerevisiae deletion strains, locus YOR316C, strain cot1, stronger effect = lower value
[73] = S. cerevisiae deletion strains, locus YPL055C, strain LGE1, stronger effect = lower value
[74] = S. cerevisiae deletion strains, locus YPR119W, strain clb2, stronger effect = lower value
[75] = S. cerevisiae deletion strains, locus YPR141C, strain kar3, stronger effect = lower value
[76] = S. cerevisiae deletion strains, locus YPR163C, strain tif3, stronger effect = lower value
[77] = S. cerevisiae deletion strains, locus YPR167C, strain met16, stronger effect = lower value
[78] = S. cerevisiae deletion strains, strain wtn01, stronger effect = lower value

Measured: normalized growth

COc1ccc(-c2coc3c(OC)c(OC)ccc3c2=O)cc1
inactive: [2] 0.996 | [3] 0.998 | [4] 0.963 | [5] 0.917 | [6] 0.969 | [7] 0.924 | [8] 1.01 | [9] 0.997 | [10] 0.985 | [11] 0.875 | [12] 0.988 | [13] 1 | [14] 0.986 | [15] 0.986 | [16] 1.01 | [17] 0.988 | [18] 0.974 | [19] 1 | [20] 0.958 | [21] 0.957 | [22] 0.968 | [23] 0.82 | [24] 0.984 | [25] 1.01 | [26] 1.01 | [27] 0.983 | [28] 1.01 | [29] 0.925 | [30] 0.99 | [31] 1 | [32] 0.998 | [33] 0.838 | [34] 0.995 | [35] 1.01 | [36] 0.957 | [37] 0.899 | S. cerevisiae deletion strains, locus YJR075W, strain HOC1, stronger effect = lower value 0.95 | [38] 0.988 | [39] 1 | [40] 0.994 | [41] 0.994 | [42] 0.948 | [43] 0.907 | [44] 0.974 | [45] 1.01 | [46] 0.906 | [47] 0.953 | [48] 0.972 | [49] 0.912 | [50] 1.01 | [51] 0.879 | [52] 0.993 | [53] 0.995 | [54] 0.997 | [55] 1.02 | [56] 1.01 | S. cerevisiae deletion strains, locus YMR263W, strain SAP30, stronger effect = lower value 0.931 | [57] 0.834 | [58] 0.941 | S. cerevisiae deletion strains, locus YNL128W, strain TEP1, stronger effect = lower value 0.973 | S. cerevisiae deletion strains, locus YNL153C, strain GIM3, stronger effect = lower value 0.955 | [59] 0.884 | [60] 1.03 | [61] 0.997 | [62] 0.997 | [63] 0.96 | S. cerevisiae deletion strains, locus YNL322C, strain KRE1, stronger effect = lower value 0.98 | [64] 1.01 | [65] 1.11 | [66] 0.989 | [67] 0.995 | [68] 0.998 | [69] 1 | [70] 0.994 | [71] 0.917 | [72] 1 | [73] 0.888 | [74] 1.02 | [75] 1 | [76] 0.999 | [77] 1 | [78] 0.988
active: [1] 0.728 | S. cerevisiae deletion strains, locus YGR229C, strain SMI1, stronger effect = lower value 0.787

COc1ccc(-c2coc3c(O)c(O)c(OC)cc3c2=O)cc1
inactive: [24] 0.96 | S. cerevisiae deletion strains, locus YHR079C, strain IRE1, stronger effect = lower value 0.969 | [33] 0.955 | S. cerevisiae deletion strains, locus YJR066W, strain TOR1, stronger effect = lower value 0.912 | S. cerevisiae deletion strains, locus YLR113W, strain HOG1, stronger effect = lower value 0.955 | S. cerevisiae deletion strains, locus YNL183C, strain NPR1, stronger effect = lower value 0.888 | S. cerevisiae deletion strains, locus YOR231W, strain MKK1, stronger effect = lower value 0.971 | S. cerevisiae deletion strains, locus YPL256C, strain CLN2, stronger effect = lower value 0.953

COc1ccc(-c2coc3c(OC)c(O)ccc3c2=O)cc1
inactive: [1] 0.951 | [2] 0.92 | [3] 0.97 | [4] 0.935 | [5] 0.9 | [6] 0.928 | [8] 0.949 | [9] 0.931 | [10] 0.944 | [12] 0.951 | [13] 0.965 | [14] 0.953 | [15] 0.958 | [16] 0.953 | [17] 0.997 | [18] 0.956 | [19] 0.961 | [21] 0.927 | [22] 0.931 | [23] 0.826 | [24] 0.976 | [25] 0.946 | [26] 0.952 | [27] 0.96 | [28] 0.936 | [29] 0.882 | [30] 0.884 | [31] 0.967 | [32] 0.962 | [33] 0.813 | [34] 0.968 | [35] 0.963 | [36] 0.916 | [37] 0.914 | [38] 0.928 | [39] 0.946 | [40] 0.944 | [41] 0.944 | S. cerevisiae deletion strains, locus YKL190W, strain CNB1, stronger effect = lower value 0.958 | [43] 0.861 | [44] 0.931 | [45] 0.965 | [46] 0.86 | [47] 0.942 | [48] 0.953 | [49] 0.86 | [50] 0.969 | [52] 0.963 | [53] 0.958 | [54] 0.952 | [55] 0.95 | [56] 0.943 | [57] 0.769 | [58] 0.918 | [59] 0.892 | [60] 0.968 | [61] 0.945 | [62] 0.94 | [64] 0.964 | S. cerevisiae deletion strains, locus YOL006C, strain TOP1, stronger effect = lower value 0.742 | [65] 0.945 | [66] 0.966 | [67] 0.933 | [68] 0.969 | [69] 0.98 | [70] 0.966 | [71] 0.876 | [72] 0.961 | [73] 0.86 | [74] 0.977 | [75] 0.955 | [76] 0.931 | [77] 0.954 | [78] 0.962 | S. cerevisiae strains, strain wild type, stronger effect = lower value 0.95
active: [7] 0.888 | [11] 0.792 | [20] 0.929 | [42] 0.896 | [51] 0.808 | [63] 0.896
